Measured values published in PubChem BioAssay AID1159580 (chemical genetic matrix, 2015).
Among all 5,500 compounds or so, about 2,000 (36%) were called active. Roughly 18% stayed inconclusive and do not appear here. No stated cut-off is given here; in the data, active means normalized growth mostly below about 0.91 (no sharp cut-off); inconclusive means no clear call, values can overlap the other calls; inactive means mostly above about 0.92. Some of the results follow.

Experiment: chemical genetic growth profiling, strain panel (AID 1159580);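 further: tested at 20 µM; growth read once vehicle control cultures reached saturation at 30 °C; 1 = growth at the plate median or of vehicle wells; lower values mean less growth of the strain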
Conditions: growth OD

Measured: normalized growth

CNC(=O)Oc1cccc2c1OC(C)(C)O2
inactive: S. cerevisiae deletion strains, locus YJR043C, strain POL32, active compounds read low 1.01 | S. cerevisiae deletion strains, locus YJR075W, strain HOC1, active compounds read low 1.01 | S. cerevisiae deletion strains, locus YKL009W, strain mrt4, active compounds read low 1.02 | S. cerevisiae deletion strains, locus YKL068W, active compounds read low 1 | S. cerevisiae deletion strains, locus YKL085W, strain MDH1 (second series), active compounds read low 1 | S. cerevisiae deletion strains, locus YKL085W, strain MDH1, active compounds read low 1 | S. cerevisiae deletion strains, locus YKL160W, strain elf1, active compounds read low 0.994 | S. cerevisiae deletion strains, locus YKL190W, strain CNB1, active compounds read low 1.02 | S. cerevisiae deletion strains, locus YKR001C, strain vps1, active compounds read low 1.01 | S. cerevisiae deletion strains, locus YKR026C, strain gcn3, active compounds read low 1 | S. cerevisiae deletion strains, locus YKR091W, strain srl3, active compounds read low 1 | S. cerevisiae deletion strains, locus YLL001W, strain dnm1, active compounds read low 0.992 | S. cerevisiae deletion strains, locus YLL026W, active compounds read low 0.998 | S. cerevisiae deletion strains, locus YLL041C, strain sdh2, active compounds read low 0.999 | S. cerevisiae deletion strains, locus YLR027C, strain aat2, active compounds read low 0.99 | S. cerevisiae deletion strains, locus YLR039C, strain RIC1, active compounds read low 1.1 | S. cerevisiae deletion strains, locus YLR058C, strain SHM2, active compounds read low 1.02 | S. cerevisiae deletion strains, locus YLR102C, strain apc9, active compounds read low 0.991 | S. cerevisiae deletion strains, locus YLR221C, strain rsa3, active compounds read low 1 | S. cerevisiae deletion strains, locus YLR258W, strain gsy2, active compounds read low 1 | S. cerevisiae deletion strains, locus YLR262C, strain YPT6 (second series), active compounds read low 1.03 | S. cerevisiae deletion strains, locus YLR262C, strain YPT6, active compounds read low 1.14 | S. cerevisiae deletion strains, locus YLR268W, strain sec22, active compounds read low 0.998 | S. cerevisiae deletion strains, locus YLR320W, strain mms22, active compounds read low 0.986 | S. cerevisiae deletion strains, locus YLR330W, strain CHS5, active compounds read low 1.02 | S. cerevisiae deletion strains, locus YLR342W, strain FKS1 (second series), active compounds read low 0.991 | S. cerevisiae deletion strains, locus YLR342W, strain FKS1, active compounds read low 0.997 | S. cerevisiae deletion strains, locus YLR357W, strain rsc2, active compounds read low 1.05 | S. cerevisiae deletion strains, locus YLR370C, strain arc18, active compounds read low 1.01 | S. cerevisiae deletion strains, locus YLR371W, strain rom2, active compounds read low 0.989 | S. cerevisiae deletion strains, locus YLR384C, strain iki3, active compounds read low 1.01 | S. cerevisiae deletion strains, locus YLR418C, strain cdc73, active compounds read low 0.9 | S. cerevisiae deletion strains, locus YML016C, strain PPZ1, active compounds read low 1.02 | S. cerevisiae deletion strains, locus YML032C, strain rad52, active compounds read low 0.992 | S. cerevisiae deletion strains, locus YML120C, strain ndi1, active compounds read low 1.01 | S. cerevisiae deletion strains, locus YML124C, strain tub3, active compounds read low 0.998 | S. cerevisiae deletion strains, locus YMR058W, strain fet3, active compounds read low 0.999 | S. cerevisiae deletion strains, locus YMR078C, strain ctf18, active compounds read low 0.99 | S. cerevisiae deletion strains, locus YMR125W, strain sto1, active compounds read low 1 | S. cerevisiae deletion strains, locus YMR129W, active compounds read low 0.996 | S. cerevisiae deletion strains, locus YMR205C, strain PFK2, active compounds read low 0.976 | S. cerevisiae deletion strains, locus YMR223W, strain ubp8, active compounds read low 0.985 | S. cerevisiae deletion strains, locus YMR231W, strain pep5, active compounds read low 0.995 | S. cerevisiae deletion strains, locus YMR263W, strain SAP30, active compounds read low 1.02 | S. cerevisiae deletion strains, locus YMR307W, strain GAS1, active compounds read low 1.05 | S. cerevisiae deletion strains, locus YNL067W, strain RPL9B, active compounds read low 1.02 | S. cerevisiae deletion strains, locus YNL071W, strain lat1, active compounds read low 1 | S. cerevisiae deletion strains, locus YNL128W, strain TEP1, active compounds read low 1.03 | S. cerevisiae deletion strains, locus YNL153C, strain GIM3, active compounds read low 1.01 | S. cerevisiae deletion strains, locus YNL209W, strain ssb2, active compounds read low 0.996 | S. cerevisiae deletion strains, locus YNL233W, strain BNI4, active compounds read low 1.02 | S. cerevisiae deletion strains, locus YNL248C, strain rpa49, active compounds read low 0.991 | S. cerevisiae deletion strains, locus YNL250W, strain rad50, active compounds read low 0.997 | S. cerevisiae deletion strains, locus YNL271C, strain bni1, active compounds read low 1 | S. cerevisiae deletion strains, locus YNL298W, strain CLA4, active compounds read low 0.998 | S. cerevisiae deletion strains, locus YNL307C, strain MCK1, active compounds read low 0.984 | S. cerevisiae deletion strains, locus YNL322C, strain KRE1 (second series), active compounds read low 0.999 | S. cerevisiae deletion strains, locus YNL322C, strain KRE1, active compounds read low 1.02 | S. cerevisiae deletion strains, locus YNR049C, strain mso1, active compounds read low 1 | S. cerevisiae deletion strains, locus YNR052C, strain pop2, active compounds read low 0.996 | S. cerevisiae deletion strains, locus YOL006C, strain TOP1, active compounds read low 1.02 | S. cerevisiae deletion strains, locus YOL012C, strain htz1 1.24 | S. cerevisiae deletion strains, locus YOL147C, strain pex11, active compounds read low 0.993 | S. cerevisiae deletion strains, locus YOR001W, strain rrp6, active compounds read low 0.981 | S. cerevisiae deletion strains, locus YOR061W, strain CKA2, active compounds read low 1.02 | S. cerevisiae deletion strains, locus YOR069W, strain VPS5, active compounds read low 1.01 | S. cerevisiae deletion strains, locus YOR070C, strain gyp1, active compounds read low 0.991 | S. cerevisiae deletion strains, locus YOR080W, strain dia2, active compounds read low 1 | S. cerevisiae deletion strains, locus YOR083W, strain WHI5, active compounds read low 1 | S. cerevisiae deletion strains, locus YOR106W, strain vam3, active compounds read low 0.987 | S. cerevisiae deletion strains, locus YOR136W, strain idh2, active compounds read low 0.983 | S. cerevisiae deletion strains, locus YOR144C, strain elg1, active compounds read low 0.999 | S. cerevisiae deletion strains, locus YOR184W, strain ser1, active compounds read low 1.01 | S. cerevisiae deletion strains, locus YOR265W, strain rbl2, active compounds read low 1.01 | S. cerevisiae deletion strains, locus YOR270C, strain vph1, active compounds read low 0.953 | S. cerevisiae deletion strains, locus YOR290C, strain snf2, active compounds read low 0.959 | S. cerevisiae deletion strains, locus YOR316C, strain cot1, active compounds read low 0.995 | S. cerevisiae deletion strains, locus YPL051W, strain arl3, active compounds read low 0.997 | S. cerevisiae deletion strains, locus YPL055C, strain LGE1, active compounds read low 1.03 | S. cerevisiae deletion strains, locus YPL078C, strain atp4, active compounds read low 0.988 | S. cerevisiae deletion strains, locus YPL106C, strain sse1, active compounds read low 1.08 | S. cerevisiae deletion strains, locus YPL240C, strain hsp82, active compounds read low 1 | S. cerevisiae deletion strains, locus YPL241C, strain CIN2, active compounds read low 1.02 | S. cerevisiae deletion strains, locus YPR119W, strain clb2, active compounds read low 0.993 | S. cerevisiae deletion strains, locus YPR141C, strain kar3, active compounds read low 0.993 | S. cerevisiae deletion strains, locus YPR163C, strain tif3, active compounds read low 0.988 | S. cerevisiae deletion strains, locus YPR167C, strain met16, active compounds read low 0.993 | S. cerevisiae deletion strains, strain wtn01, active compounds read low 0.99 | S. cerevisiae strains, strain wild type, active compounds read low 1.01
